According to PubChem BioAssay AID1851 (National Center for Advancing Translational Sciences (NCATS), 2009):
Values joined by “and” are separate entries in the source; they are usually repeats but may differ in a detail not shown here. Equal entries are not always repeated. In all, about 16,000 compounds went through this assay and about 5,100 (32%) were called active. Inconclusive results (about 25%) are left out. Some of the results follow. Unmarked numbers belong to inactive results. The call rests on the fitted dose curve; in most records, active means well fitted curve in the direction sought with a large enough effect; inconclusive means small, poorly fitted or top-dose-only effect, or effect the other way; inactive means no such curve, though single readings can be large or run the other way.

Target: Cytochrome P450 3A4 (Homo sapiens) (UniProt P08684)
Assay: Cytochrome panel assay with activity outcomes
Conditions: recombinant CYP, pro-luciferin dealkylation, luminescence, p450-cyp3a4; series mostly up to 57.1 µM
On the % scale 0 is the no-effect control and ±100 the full control effect.

Cytochrome P450 3A4 (Homo sapiens), sequence (P08684 whole entry, looked up): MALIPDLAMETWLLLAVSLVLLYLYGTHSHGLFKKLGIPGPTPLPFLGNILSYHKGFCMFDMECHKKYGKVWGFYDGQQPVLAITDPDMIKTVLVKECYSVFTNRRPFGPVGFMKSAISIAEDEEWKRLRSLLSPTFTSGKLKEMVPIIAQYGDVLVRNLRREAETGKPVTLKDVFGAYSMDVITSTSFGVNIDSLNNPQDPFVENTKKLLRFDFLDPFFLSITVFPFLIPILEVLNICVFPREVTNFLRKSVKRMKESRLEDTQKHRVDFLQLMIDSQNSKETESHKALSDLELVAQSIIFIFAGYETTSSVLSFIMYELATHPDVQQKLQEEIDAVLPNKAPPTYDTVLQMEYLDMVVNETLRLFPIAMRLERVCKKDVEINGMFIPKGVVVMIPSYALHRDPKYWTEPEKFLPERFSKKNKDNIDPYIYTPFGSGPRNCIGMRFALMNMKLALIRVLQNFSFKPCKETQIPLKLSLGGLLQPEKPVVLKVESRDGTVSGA

Compound | AC50 | activity, negative = inhibition
C#CCCCO/N=C1/C[C@@H](O)[C@@H](O)[C@@H]2[C@H]3C(=O)N(c4ccc(F)cc4F)C(=O)[C@@H]3CC[C@@H]12 | 3.16 µM (active) | –
O=C(NCCC1=CCCCC1)C1CCCN(c2nc3ccccc3o2)C1 (configuration not stated) | 12.6 µM (active) | –
CC(CO)(CO)N=Cc1cc(I)cc(I)c1O | – | -15.2% [at 11.4 µM]
CC1=c2c(oc3cc(O)c(Nc4c(C)cc(O)cc4O)c(C)c23)=CC(=O)C1=Nc1c(C)cc(O)cc1O | – | -19.4% [at 11.4 µM]
Cc1cccc(NC(=O)c2cc(N3C(=O)CCC3=O)ccc2Cl)n1 | inactive | –
CCOC(=O)N/N=C1/C[C@@H](O)[C@@H](O)[C@@H]2[C@@H]3C(=O)N(C(C)(C)C)C(=O)[C@H]3CC[C@H]12 | – | -10.6% [at 11.4 µM]
O=C(Nc1cccc(NC(=O)N2CCN(c3ccccc3)CC2)c1)N1CCN(c2ccccc2)CC1 | 6.31 µM (active) | –
O=C(CCc1ccccc1)NNC(=O)C1CCCCC1 | – | -0.205% [at 2.29 µM]
O=P(O)(O)O[C@@H]1O[C@H](CO)[C@@H](O)[C@H](O)[C@@H]1O | – | -3.16% [at 11.4 µM]
COC(=O)C/C=C\[C@@H](C)[C@@H](/C=N\O[C@@H](C)c1cc(-c2c(C)cc(C)cc2C)no1)OC | – | -76.7% [at 11.4 µM]
CN(C)Cc1ccccc1-c1cncnc1NCc1cccnc1 | 1.58 µM (active) | –
COC(=O)c1ccc(NC(=O)c2ccccc2NS(=O)(=O)c2ccccc2)cc1 | 7.94 µM (active) | –
CSCCC(NC=C1C(=O)OC(C)(C)OC1=O)C(=O)O (configuration not stated) | inactive | –
CCOC(=O)c1nc2sc(C)c(C)c2c(=O)[nH]1 | inactive | –
CCCN(CCC)CCCNS(=O)(=O)c1cc(Br)cc2c1N(C(C)=O)CC2 | – | -10.1% [at 11.4 µM]
C/C(CCN1CCCCc2nc(C)c(C)cc21)=N\O[C@@H](C)CN1CCCc2nc(C)c(C)cc21 | 3.16 µM (active) | –
CS[C@@H](CC(=O)O)C(=O)O | – | -17% [at 11.4 µM]
COc1ccccc1CC(=O)Nc1cc2oc3ccccc3c2cc1OC | 7.08 µM (active) | –
O=C1C[C@@H](O)[C@@H](O)[C@@H]2[C@H]3C(=O)N(c4ccc(F)cc4F)C(=O)[C@@H]3CC[C@H]12 | – | -11% [at 11.4 µM]
CC(C)OC(=O)c1nnn(-c2nonc2N)c1CSc1ccccn1 | 0.398 µM (active) | –
N[C@@]1(C(=O)O)CN[C@H](C(=O)O)C1 | inactive | –
C/C(CC(=O)NCCCN1CCOCC1)=N\NC(=O)COc1ccc(Cl)cc1 | 15.8 µM (active) | –
CC(Cc1ccccc1)NC(=O)CSc1nc2nc3c(cc2c(=O)n1-c1ccccc1)COC(C)(C)C3 (configuration not stated) | 7.94 µM (active) | –
CC1(C)CC(=O)C2=C(C1)N(c1ccc(F)cc1)C(N)=C(C#N)C2c1cccs1 (configuration not stated) | 1 µM (active) | –

Compound | AC50 | activity, negative = inhibition
Cc1ccccc1-c1cncnc1NCc1cccnc1 | 0.631 µM (active) | –
O=C1C[C@@H](O)[C@@H](O)[C@H]2[C@@H]3C(=O)N(Cc4ccccc4)C(=O)[C@@H]3CC[C@H]12 | – | -12.1% [at 11.4 µM] and -10.8% [at 11.4 µM]
c1ccc2c(-n3ccnc3)nc(-c3ccoc3)nc2c1 | 0.2 µM (active) | –
CC(C)NC[C@H](O)c1cc(O)cc(O)c1 | inactive | –
CC[C@](N)(C(=O)O)C(C)C | – | -7.26% [at 11.4 µM]
COc1ccccc1-c1ccc2ncnc(NCc3cccnc3)c2c1 | 0.631 µM (active) | –
Cn1c(=O)c2[nH]c(SCc3ccccn3)nc2n(C)c1=S | 3.98 µM (active) | –
c1ncc(-c2ccoc2)c(NC2CC2)n1 | 7.94 µM (active) | –
C=CCN(CC=C)C(=S)Nc1ccccc1 | – | -16.5% [at 2.29 µM]
CCN(CC)C(=O)C1CC(=O)N(c2ccc(OC)cc2)C1c1ccc(OC)cc1 (configuration not stated) | – | -28.4% [at 2.29 µM]
COc1ccc(CCC(C)Nc2cccc(F)c2)cc1 (configuration not stated) | inactive | –
COc1ccccc1CN1CC2(CCN(S(C)(=O)=O)CC2)C1 | inactive | –
Cc1nc2c(O)cccc2c(=O)[nH]1 | inactive | –
CCn1ccc(C(=O)NC2=C(C#N)CCC2)n1 | inactive | –
CCN1C(=O)[C@H]2[C@@H]3[C@H](O)[C@H](O)CC(=O)[C@H]3CC[C@H]2C1=O | – | -13.1% [at 11.4 µM] and -13% [at 11.4 µM]
CN(CCCNC(=O)c1cccn2c(=O)c3ccccc3nc12)Cc1ccccc1 | 1 µM (active) | –
Cc1cc(=O)oc2cc(O)ccc12 | – | -8.45% [at 25.6 µM]
Cn1cccc1CC(=O)N/N=C\c1cccs1 | – | 3.8% [at 2.29 µM]
COCCNc1ccnc(-c2ccccc2C(F)(F)F)n1 | inactive | –
CO[C@@H]1COC(=O)[C@H]2CCCN2C(=O)C/C=C\[C@@H](C)[C@H](OC)COC(=O)[C@H]2CCCN2C(=O)C/C=C\[C@H]1C | – | -3.39% [at 11.4 µM]
CC(=O)c1cnc2c(C(=O)O)cnn2c1C | inactive | –
Cc1cc2nc3c(=O)[nH]c(=O)nc-3n(CC(O)C(O)C(O)CO)c2cc1C (configuration not stated) | inactive | –
CN(C)S(=O)(=O)Nc1ccccn1 | – | -8.58% [at 11.4 µM]
